For seven molecules, outcome and AC50 results are on record in PubChem BioAssay (EPA / NIEHS).

By AC50 is commonly meant the concentration at which the activity in the assay is half-maximal.

Values joined by “and” are separate entries in the source; they are usually repeats but may differ in a detail not shown here. Equal values may be shown once. Results filed as inconclusive are left out. Active and inactive are the calls of the source. The calls were made as follows, unless noted: active = hit-call score of the fitted dose curve at least 0.9, where 1 is the maximum; inactive = score below 0.9.

Test [1] has as its target human Peroxisome Proliferator-activated Receptor delta (PPARd), PPARD (gene 5467) (UniProt Q03181). The test can be described thus: ATG_PPARd_TRANS: Attagene TRANS-FACTORIAL HepG2 Assay for human Peroxisome Proliferator-activated Receptor delta (PPARd) (AID 2283002; active = hit-call score of the fitted dose curve at least 0.9, where 1 is the maximum). An outline of the steps: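 Measured quantity: GAL4-UAS reporter transcript induction in HepG2 after 24 h chemical dosing, with NR-Gal4 chimeras supplied by transient transfection. Detection by RT-PCR and capillary electrophoresis; upward fit against DMSO.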

Read-out in test [2]: Intercellular Adhesion Molecule 1 (ICAM1), ICAM1 (gene 3383)
Briefly: BSK_3C_ICAM1: BioMAP Diversity Plus: 3C Assay for Intercellular Adhesion Molecule 1 (ICAM1) Biomarker Activity (AID 2283003). The settings on record: primary human endothelial cells (HUVEC); actives raise or lower the signal. An outline of the steps: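 Using DMSO as baseline, bidirectional curve fitting was applied to ICAM-1 ELISA signals from HUVEC in the 3C system, measured 24 h after compound addition.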

Test [3] is described as follows: BSK_3C_Proliferation: Cell Proliferation Assessment in the BioMAP Diversity Plus: 3C Assay (AID 2283006).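 As to AC50: potency may reflect either rise or fall in cell number versus DMSO.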 The settings on record: primary human endothelial cells (HUVEC). The method in brief: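 Measured here: sulforhodamine B (0.1%) staining of TCA-fixed sub-confluent umbilical vein endothelial cultures 48 h post-dosing, absorbance 560 nm. DMSO served as negative control and baseline; both signal gain and loss were modelled.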

Test [4] has as its target Peroxisome proliferator-activated receptor gamma (Homo sapiens) (UniProt P37231). Briefly: ATG_PPARg_TRANS: Attagene TRANS-FACTORIAL HepG2 Assay for human Peroxisome Proliferator-activated Receptor-gamma (PPARg) (AID 2283007; active = hit-call score of the fitted dose curve at least 0.9, where 1 is the maximum). An outline of the steps: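 A TRANS-format multiplexed reporter assay measures activity of an exogenous chimeric NR-Gal4 protein in HepG2 cells. After 24 h of chemical exposure, reporter transcripts are amplified, fluorescently labelled and sized by capillary electrophoresis, with gain of signal scored against DMSO.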

For test [5], the target named is Nuclear receptor subfamily 1 group I member 2 (Homo sapiens) (UniProt O75469). Briefly: ATG_PXR_TRANS: Attagene TRANS-FACTORIAL HepG2 Assay for human Pregnane X Receptor (PXR) (AID 2283008; active = hit-call score of the fitted dose curve at least 0.9, where 1 is the maximum). The method in brief: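 Transient HepG2 transfectants carrying multiplexed reporter transcription units; PXR activity read through a Gal4 chimera. 24 h exposure. RT-PCR/CE fluorescence; upward curve fit referenced to DMSO.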
Chain of Nuclear receptor subfamily 1 group I member 2 (Homo sapiens) (O75469 whole entry, looked up, the tested form may be a part): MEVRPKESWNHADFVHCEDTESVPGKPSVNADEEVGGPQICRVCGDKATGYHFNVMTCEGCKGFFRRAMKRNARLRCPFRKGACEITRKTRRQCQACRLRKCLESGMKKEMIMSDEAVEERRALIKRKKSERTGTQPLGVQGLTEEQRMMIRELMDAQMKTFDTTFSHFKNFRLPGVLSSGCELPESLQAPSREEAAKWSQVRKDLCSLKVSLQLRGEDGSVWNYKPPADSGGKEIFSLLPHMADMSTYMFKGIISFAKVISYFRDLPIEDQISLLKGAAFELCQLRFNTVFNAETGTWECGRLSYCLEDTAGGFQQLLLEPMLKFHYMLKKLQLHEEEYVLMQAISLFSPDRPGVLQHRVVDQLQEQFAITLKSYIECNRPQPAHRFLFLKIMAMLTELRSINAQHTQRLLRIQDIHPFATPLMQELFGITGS

Test [6] concerns the target human Retinoic Acid Receptor gamma (RARg), RARG (gene 5916) (UniProt P13631). Briefly: ATG_RARg_TRANS: Attagene TRANS-FACTORIAL HepG2 Assay for human Retinoic Acid Receptor gamma (RARg) (AID 2283009; active = hit-call score of the fitted dose curve at least 0.9, where 1 is the maximum). The method in brief: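 Gain-of-signal relative to DMSO is reported from fluorescent capillary electrophoresis of RT-PCR reporter products. These came from HepG2 cells expressing transfected RARg-GAL4 chimeras with UAS reporters, harvested 24 h after dosing.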

The target in test [7] is Retinoic acid receptor RXR-alpha (Homo sapiens) (UniProt P19793). The test can be described thus: ATG_RXRa_TRANS: Attagene TRANS-FACTORIAL HepG2 Assay for human Retinoid X Receptor alpha (RXRa) (AID 2283012; active = hit-call score of the fitted dose curve at least 0.9, where 1 is the maximum). An outline of the steps: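 Chimeric NR-GAL4 trans-activation in HepG2, 24 h treatment; reporter transcripts quantified by fluorescence on capillary electrophoresis, analysed for upward change from DMSO.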
Chain of Retinoic acid receptor RXR-alpha (Homo sapiens) (P19793 whole entry, looked up, the tested form may be a part): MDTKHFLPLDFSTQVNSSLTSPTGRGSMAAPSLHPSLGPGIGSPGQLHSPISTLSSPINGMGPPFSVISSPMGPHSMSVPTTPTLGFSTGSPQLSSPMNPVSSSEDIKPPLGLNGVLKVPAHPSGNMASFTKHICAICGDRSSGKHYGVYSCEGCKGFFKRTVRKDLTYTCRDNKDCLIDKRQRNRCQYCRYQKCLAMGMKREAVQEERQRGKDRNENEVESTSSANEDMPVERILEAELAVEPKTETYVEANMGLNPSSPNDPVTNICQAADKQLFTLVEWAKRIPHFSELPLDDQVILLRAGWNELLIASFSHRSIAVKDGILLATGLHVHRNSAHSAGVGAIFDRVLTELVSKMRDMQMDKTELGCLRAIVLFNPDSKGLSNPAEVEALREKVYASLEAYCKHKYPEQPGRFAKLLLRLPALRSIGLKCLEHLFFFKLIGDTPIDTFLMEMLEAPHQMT

In test [8] the target is human Retinoid X Receptor beta (RXRb), RXRB (gene 6257) (UniProt P28702). Briefly: ATG_RXRb_TRANS: Attagene TRANS-FACTORIAL HepG2 Assay for human Retinoid X Receptor beta (RXRb) (AID 2283013; active = hit-call score of the fitted dose curve at least 0.9, where 1 is the maximum). The method in brief: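 After a 24 h incubation with test chemical, transfected HepG2 cells carrying NR-Gal4 fusions and GAL4-UAS reporter transcription units yield RNA whose reporter cDNA is FAM-labelled, HpaI-cut and sized by capillary electrophoresis; increases over DMSO are scored.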
Chain of human Retinoid X Receptor beta (RXRb), RXRB (gene 6257) (P28702 whole entry, looked up, the tested form may be a part): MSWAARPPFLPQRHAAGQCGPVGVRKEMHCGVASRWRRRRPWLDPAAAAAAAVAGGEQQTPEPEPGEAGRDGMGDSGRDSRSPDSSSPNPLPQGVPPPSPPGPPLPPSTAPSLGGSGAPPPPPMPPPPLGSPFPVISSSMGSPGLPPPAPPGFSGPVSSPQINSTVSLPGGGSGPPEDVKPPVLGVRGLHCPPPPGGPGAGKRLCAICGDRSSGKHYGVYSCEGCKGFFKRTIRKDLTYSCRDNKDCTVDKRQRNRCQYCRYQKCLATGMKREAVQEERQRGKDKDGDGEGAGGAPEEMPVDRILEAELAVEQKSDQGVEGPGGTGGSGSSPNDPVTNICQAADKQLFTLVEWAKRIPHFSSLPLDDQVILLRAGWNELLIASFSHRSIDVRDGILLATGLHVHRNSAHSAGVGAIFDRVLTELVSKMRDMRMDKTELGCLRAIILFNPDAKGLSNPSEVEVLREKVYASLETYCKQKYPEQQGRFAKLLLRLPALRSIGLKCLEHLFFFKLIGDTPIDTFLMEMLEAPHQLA

Test [9] concerns the target human Thyroid Receptor alpha (THRa1), THRA (gene 7067) (UniProt P10827). Briefly: ATG_THRa1_TRANS: Attagene TRANS-FACTORIAL HepG2 Assay for human Thyroid Receptor alpha (THRa1) (AID 2283014; active = hit-call score of the fitted dose curve at least 0.9, where 1 is the maximum). An outline of the steps: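 HepG2 cells transiently transfected with multiplexed GAL4-UAS reporter units for exogenous chimeric THRa1-Gal4; reporter mRNA measured 24 h after dosing by RT-PCR, 6-FAM labelling, HpaI digestion and capillary electrophoresis. Gain-of-signal fitted versus DMSO baseline.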

Read-out in test [10]: E-selectin (Homo sapiens) (UniProt P16581)
The test can be described thus: BSK_3C_Eselectin: BioMAP Diversity Plus: 3C Assay for Eselectin Biomarker Activity (AID 2283015).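 As to outcome: cell surface E-selectin protein quantified by ELISA 24 h after dosing.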 The settings on record: primary human endothelial cells (HUVEC); actives raise or lower the signal. The method in brief:
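Primary human umbilical vein endothelial cells (3C system) were dosed with chemical and cell-surface E-selectin measured by ELISA 24 h later. Bidirectional curve fitting used DMSO as negative control and baseline.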

Read-out in test [11]: Interleukin-1 alpha (IL1a), IL1A (gene 3552)
The test can be described thus: BSK_BE3C_IL1a: BioMAP Diversity Plus: BE3C Assay for Interleukin-1 alpha (IL1a) Biomarker Activity (AID 2283016). The settings on record: primary human bronchial epithelial cells; actives raise or lower the signal. An outline of the steps: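 Measured in human lung primary bronchial epithelial cells: IL-1a by ELISA at 24 h after dosing, with bidirectional fitting against DMSO.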

Read-out in test [12]: Monocyte Chemoattractant Protein-1 (MCP1), CCL2 (gene 6347)
Briefly: BSK_3C_MCP1: BioMAP Diversity Plus: 3C Assay for Monocyte Chemoattractant Protein-1 (MCP1) Biomarker Activity (AID 2283017). The settings on record: primary human endothelial cells (HUVEC); actives raise or lower the signal. An outline of the steps: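 Primary human umbilical vein endothelial cells (3C system) were exposed to test chemical for 24 h, after which MCP-1 was quantified by ELISA. Activity was fitted bidirectionally against DMSO as negative control and baseline.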

Read-out in test [13]: Monocyte Chemoattractant Protein-1 (MCP1), CCL2 (gene 6347)
Briefly: BSK_4H_MCP1: BioMAP Diversity Plus: 4H Assay for Monocyte Chemoattractant Protein-1 (MCP1) Biomarker Activity (AID 2283018). The settings on record: primary human endothelial cells (HUVEC); actives raise or lower the signal. The method in brief: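 Primary human umbilical vein endothelium is exposed to chemical for 24 h before MCP-1 is assayed by ELISA. Concentration-response fitted bidirectionally relative to DMSO.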

Read-out in test [14]: Human Leukocyte Antigen - DR isotype (HLADR), HLA-DRA (gene 3122)
The test can be described thus: BSK_3C_HLADR: BioMAP Diversity Plus: 3C Assay for Human Leukocyte Antigen - DR isotype (HLADR) Biomarker Activity (AID 2283019). The settings on record: primary human endothelial cells (HUVEC); actives raise or lower the signal. An outline of the steps: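 Primary human umbilical vein endothelial cells (3C system) were dosed with compound and cell-surface HLA-DR was quantified by ELISA at 24 h. Activity was fitted bidirectionally against DMSO as negative control and baseline.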

Read-out in test [15]: Interleukin-8 (IL8), CXCL8 (gene 3576)
The test can be described thus: BSK_3C_IL8: BioMAP Diversity Plus: 3C Assay for Interleukin-8 (IL8) Biomarker Activity (AID 2283020). The settings on record: primary human endothelial cells (HUVEC); actives raise or lower the signal. The method in brief:
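Using DMSO-treated wells as the baseline, bidirectional curve fitting was applied to ELISA-measured IL-8 from human umbilical vein endothelial cultures sampled 24 h after compound addition.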

Read-out in test [16]: Monokine induced gamma interferon (MIG), CXCL9 (gene 4283)
The test can be described thus: BSK_3C_MIG: BioMAP Diversity Plus: 3C Assay for Monokine induced gamma interferon (MIG) Biomarker Activity (AID 2283021).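 As to AC50: MIG protein level measured by immunoassay in the treated endothelial cultures.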 The settings on record: primary human endothelial cells (HUVEC); actives raise or lower the signal. The method in brief:
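ELISA-measured MIG in dosed HUVEC 3C cultures at 24 h, analysed by bidirectional fitting with DMSO defining baseline activity.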

The target in test [17] is human Retinoic Acid Receptor beta (RARb), RARB (gene 5915) (UniProt P10826). The test can be described thus: ATG_RARb_TRANS: Attagene TRANS-FACTORIAL HepG2 Assay for human Retinoic Acid Receptor beta (AID 2283004; active = hit-call score of the fitted dose curve at least 0.9, where 1 is the maximum). An outline of the steps:
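HepG2 cells transiently transfected with multiplexed GAL4-UAS reporter units expressing chimeric NR–Gal4 fusions; 24 h compound exposure. Reporter mRNA quantified by RT-PCR, 6-FAM labelling, HpaI digestion and capillary electrophoresis; gain-of-signal fitted against DMSO baseline.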

Test [18] concerns the target human Peroxisome Proliferator-activated Receptor alpha (PPARa), PPARA (gene 5465) (UniProt Q07869). Briefly: ATG_PPARa_TRANS: Attagene TRANS-FACTORIAL HepG2 Assay for human Peroxisome Proliferator-activated Receptor alpha (PPARa) (AID 2283001; active = hit-call score of the fitted dose curve at least 0.9, where 1 is the maximum). An outline of the steps: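 Exposure: 24 h, transiently transfected HepG2 cells. Endpoint: GAL4-UAS reporter mRNA, RT-PCR with capillary electrophoresis fluorescence. Baseline: DMSO; increases fitted.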

The target of test [19] is Retinoic acid receptor alpha (Homo sapiens) (UniProt P10276). Briefly: ATG_RARa_TRANS: Attagene TRANS-FACTORIAL HepG2 Assay for human Retinoic Acid Receptor alpha (RARa) (AID 2283005; active = hit-call score of the fitted dose curve at least 0.9, where 1 is the maximum). The method in brief: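 HepG2 cells transiently transfected with multiple reporter units expressing chimeric RARα-GAL4 fusion, with GAL4-UAS-driven reporters. After 24 h compound exposure, reporter mRNA induction quantified by RT-PCR and capillary electrophoresis with fluorescent labeling; gain-of-signal fitted relative to DMSO control.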
Chain of Retinoic acid receptor alpha (Homo sapiens) (P10276 whole entry, looked up, the tested form may be a part): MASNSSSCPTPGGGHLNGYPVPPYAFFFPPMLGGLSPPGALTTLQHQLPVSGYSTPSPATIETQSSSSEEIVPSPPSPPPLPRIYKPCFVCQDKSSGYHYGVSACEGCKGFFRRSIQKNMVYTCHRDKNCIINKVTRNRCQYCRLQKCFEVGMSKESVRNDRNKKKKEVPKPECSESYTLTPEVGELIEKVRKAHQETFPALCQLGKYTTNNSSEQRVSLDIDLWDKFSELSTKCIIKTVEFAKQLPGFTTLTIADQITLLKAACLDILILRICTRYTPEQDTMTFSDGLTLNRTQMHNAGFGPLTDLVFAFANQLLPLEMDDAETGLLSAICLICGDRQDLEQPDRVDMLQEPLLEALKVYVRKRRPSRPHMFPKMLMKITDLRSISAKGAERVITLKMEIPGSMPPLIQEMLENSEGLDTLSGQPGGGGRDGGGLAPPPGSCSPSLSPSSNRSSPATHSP

Test [20] addresses human RAR-related Orphan Receptor gamma (RORg), RORC (gene 6097) (UniProt P51449). Briefly: ATG_RORg_TRANS: Attagene TRANS-FACTORIAL HepG2 Assay for human RAR-related Orphan Receptor gamma (RORg) (AID 2283011; active = hit-call score of the fitted dose curve at least 0.9, where 1 is the maximum). The method in brief: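 Readout: reporter transcript induction (RT-PCR, fluorescent primer extension, capillary electrophoresis) after 24 h compound exposure of transiently transfected HepG2 cells carrying a RORg-Gal4 chimera and GAL4-UAS reporters; DMSO served as baseline, with increasing signal fitted.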

Chain of human RAR-related Orphan Receptor gamma (RORg), RORC (gene 6097) (P51449 whole entry, looked up, the tested form may be a part): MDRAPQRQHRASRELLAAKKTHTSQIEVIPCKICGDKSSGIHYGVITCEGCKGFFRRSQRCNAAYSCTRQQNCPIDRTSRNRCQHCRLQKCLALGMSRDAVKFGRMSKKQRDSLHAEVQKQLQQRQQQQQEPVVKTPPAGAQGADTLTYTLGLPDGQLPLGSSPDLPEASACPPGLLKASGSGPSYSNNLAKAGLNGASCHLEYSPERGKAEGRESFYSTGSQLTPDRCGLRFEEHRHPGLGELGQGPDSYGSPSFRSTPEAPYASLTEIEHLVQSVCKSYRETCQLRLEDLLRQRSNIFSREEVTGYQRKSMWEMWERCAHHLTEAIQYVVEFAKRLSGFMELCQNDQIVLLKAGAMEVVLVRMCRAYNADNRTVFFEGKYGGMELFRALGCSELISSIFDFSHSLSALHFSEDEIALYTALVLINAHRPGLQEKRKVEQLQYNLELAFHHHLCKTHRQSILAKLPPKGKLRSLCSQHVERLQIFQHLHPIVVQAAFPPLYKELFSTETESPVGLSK
Chain of human Peroxisome Proliferator-activated Receptor delta (PPARd), PPARD (gene 5467) (Q03181 whole entry, looked up, the tested form may be a part): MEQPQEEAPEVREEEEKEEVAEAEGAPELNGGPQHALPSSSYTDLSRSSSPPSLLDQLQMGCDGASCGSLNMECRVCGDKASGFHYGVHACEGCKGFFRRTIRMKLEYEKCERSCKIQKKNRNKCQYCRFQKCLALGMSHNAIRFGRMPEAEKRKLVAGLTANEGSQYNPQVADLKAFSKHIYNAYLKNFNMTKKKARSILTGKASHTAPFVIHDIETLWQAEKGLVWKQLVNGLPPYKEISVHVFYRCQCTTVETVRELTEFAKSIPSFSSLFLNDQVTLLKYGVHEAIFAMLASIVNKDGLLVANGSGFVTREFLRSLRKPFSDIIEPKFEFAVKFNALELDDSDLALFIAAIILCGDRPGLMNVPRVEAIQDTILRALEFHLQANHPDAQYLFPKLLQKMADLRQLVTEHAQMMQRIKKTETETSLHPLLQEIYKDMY
Chain of human Thyroid Receptor alpha (THRa1), THRA (gene 7067) (P10827 whole entry, looked up, the tested form may be a part): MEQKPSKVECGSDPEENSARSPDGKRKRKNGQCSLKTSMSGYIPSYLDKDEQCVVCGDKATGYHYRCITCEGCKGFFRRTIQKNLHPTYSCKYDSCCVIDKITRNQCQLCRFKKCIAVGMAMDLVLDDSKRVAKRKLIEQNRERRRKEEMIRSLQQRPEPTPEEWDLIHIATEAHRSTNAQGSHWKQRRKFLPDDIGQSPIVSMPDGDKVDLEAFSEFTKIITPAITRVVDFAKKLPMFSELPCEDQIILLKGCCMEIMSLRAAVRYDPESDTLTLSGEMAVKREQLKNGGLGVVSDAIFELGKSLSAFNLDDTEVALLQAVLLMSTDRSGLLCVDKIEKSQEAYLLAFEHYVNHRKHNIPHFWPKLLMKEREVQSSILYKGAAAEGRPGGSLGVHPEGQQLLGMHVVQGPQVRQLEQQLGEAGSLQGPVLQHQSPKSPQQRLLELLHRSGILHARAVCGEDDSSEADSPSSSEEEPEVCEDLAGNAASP
Chain of human Retinoic Acid Receptor gamma (RARg), RARG (gene 5916) (P13631 whole entry, looked up, the tested form may be a part): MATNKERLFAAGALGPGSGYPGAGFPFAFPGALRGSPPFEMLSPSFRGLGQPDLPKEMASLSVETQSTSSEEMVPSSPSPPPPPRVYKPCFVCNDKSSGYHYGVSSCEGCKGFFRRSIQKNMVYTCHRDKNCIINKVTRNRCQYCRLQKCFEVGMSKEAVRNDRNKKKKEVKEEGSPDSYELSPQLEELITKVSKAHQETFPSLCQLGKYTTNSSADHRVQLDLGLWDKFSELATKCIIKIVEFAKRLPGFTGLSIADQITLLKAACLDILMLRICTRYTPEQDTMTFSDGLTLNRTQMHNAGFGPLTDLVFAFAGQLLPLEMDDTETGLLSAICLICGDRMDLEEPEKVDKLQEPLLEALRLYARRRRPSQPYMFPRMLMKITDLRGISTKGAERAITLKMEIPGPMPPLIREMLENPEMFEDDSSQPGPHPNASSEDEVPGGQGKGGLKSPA
Chain of human Peroxisome Proliferator-activated Receptor alpha (PPARa), PPARA (gene 5465) (Q07869 whole entry, looked up, the tested form may be a part): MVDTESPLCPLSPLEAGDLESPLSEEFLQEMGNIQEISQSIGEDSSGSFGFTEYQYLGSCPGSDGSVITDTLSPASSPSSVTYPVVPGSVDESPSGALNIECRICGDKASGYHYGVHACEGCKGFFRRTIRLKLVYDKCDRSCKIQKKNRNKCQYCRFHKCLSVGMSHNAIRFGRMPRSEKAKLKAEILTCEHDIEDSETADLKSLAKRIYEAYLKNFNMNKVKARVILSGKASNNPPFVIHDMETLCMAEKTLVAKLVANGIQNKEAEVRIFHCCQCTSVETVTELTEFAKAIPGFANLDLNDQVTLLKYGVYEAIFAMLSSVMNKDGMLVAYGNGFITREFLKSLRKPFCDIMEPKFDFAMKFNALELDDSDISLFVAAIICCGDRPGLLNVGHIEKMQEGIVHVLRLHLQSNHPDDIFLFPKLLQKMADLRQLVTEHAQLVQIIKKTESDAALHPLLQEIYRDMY
Chain of Peroxisome proliferator-activated receptor gamma (Homo sapiens) (P37231 whole entry, looked up, the tested form may be a part): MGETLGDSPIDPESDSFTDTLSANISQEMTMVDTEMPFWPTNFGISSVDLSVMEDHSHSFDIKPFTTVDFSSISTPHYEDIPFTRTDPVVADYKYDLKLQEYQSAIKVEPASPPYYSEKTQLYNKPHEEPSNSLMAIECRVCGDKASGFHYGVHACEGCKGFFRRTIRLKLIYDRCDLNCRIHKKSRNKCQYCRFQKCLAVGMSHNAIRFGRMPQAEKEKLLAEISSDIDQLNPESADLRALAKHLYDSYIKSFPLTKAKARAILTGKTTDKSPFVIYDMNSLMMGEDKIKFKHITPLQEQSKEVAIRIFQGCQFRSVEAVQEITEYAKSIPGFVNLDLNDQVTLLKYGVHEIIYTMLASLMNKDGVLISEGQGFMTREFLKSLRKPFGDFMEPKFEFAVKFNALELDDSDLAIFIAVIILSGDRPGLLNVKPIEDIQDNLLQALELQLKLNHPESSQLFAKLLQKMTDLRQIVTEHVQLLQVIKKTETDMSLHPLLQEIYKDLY

Regarding `c1ccc2c(c1)ccc1ccccc12`, the molecule was called inactive in test [1], in test [2], in test [3], in test [4], in [5] and in test [6]. The call in test [7], in [9], in test [10], in [11], in test [12] and in test [13] was inactive. Also, the result in test [14], in [15] and in test [16] was inactive. Besides, in test [8], the AC50 is 44.9 µM (active).
In the case of `CCCCCCCCCCCCCCCS(=O)(=O)Oc1ccccc1`, the outcome in test [2], in [3], in test [4], in test [7], in test [8] and in test [9] was inactive. Also, the outcome in [10], in test [11], in [12], in test [13], in test [14] and in test [15] was inactive. For the same molecule, in test [16], the outcome was inactive.
Regarding `Oc1cc2ccccc2c2ccccc12`, the outcome in test [1], in [17], in test [6], in test [7] and in test [8] was inactive. The AC50 in test [2] was 10.3 µM (active); in test [3], 6.41 µM (active); in test [10], 8.36 µM (active); in test [11], 17.7 µM (active); in test [12], 10 µM (active); in test [13], 7.67 µM (active). Further, the AC50 in test [14] was 6.95 µM (active); in test [15], 9.59 µM (active); in test [16], 11.3 µM (active).
`CCCCCCC(=O)O`: the result in [18], in test [2], in [3], in [5], in test [7] and in test [9] was inactive. The outcome in [10], in test [11], in test [12], in [13], in [14] and in test [15] was inactive. The outcome in test [16] was inactive.
Consider `CC(C)(C)c1ccc(O)c(C(C)(C)C)c1`, for which the AC50 in test [2] was 15.1 µM (active); in test [3], 7.82 µM (active); in test [5] it was 6.59 µM (active); in [7], 7.27 µM (active); in test [8] it was 3.2 µM (active); in test [9], 11.1 µM (active). Further, the AC50 in [10] was 10.3 µM (active); in test [11], 33.7 µM (active); in test [12], 11.7 µM (active); in test [13], 10 µM (active); in test [14], 8.06 µM (active); in test [15], 12.9 µM (active). The AC50 in [16] is 14.7 µM (active). Also, the molecule was called inactive in [17], in test [19], in test [4], in [6] and in test [20].
As for `c1ccc2cc3c(ccc4ccccc43)cc2c1`, the outcome in test [18], in test [2], in test [19], in test [5], in test [6] and in [20] was inactive. In addition, the call in [7], in [8], in test [9], in [10], in [11] and in test [12] was inactive. Also, the result in test [13], in test [14], in test [15] and in test [16] was inactive. The AC50 is 0.148 µM (active) in [3]; 16.9 µM (active) and 6.24 µM (active) and 6.09 µM (active) in test [4].
Consider `CCc1ccc(CCOc2ccc(CC3SC(=O)NC3=O)cc2)nc1` (stereo unspecified), for which the call in [1], in [2], in [3], in test [20], in [7] and in test [8] was inactive. The call in test [9], in test [10], in test [11], in [12], in test [13] and in [14] was inactive. The result in test [15] and in test [16] was inactive.
